Reference: PubChem BioAssay (NCI)
This is part of a sample that, as a whole, favours compounds with a hit. Of some 79,000 tested, about 15% had one in any assay. Calls of active or inactive are those of the source. No stated cut-off is given here; in the data, active means growth inhibition above about 70%; inactive means the rest.

Key:
[1] = NCI Yeast Anticancer Drug Screen. Data for the rad52 strain (AID 147);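 further: 0% = growth of vehicle-treated control cultures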; settings: S. cerevisiae rad52 mutant growth inhibition, hits give high values
Procedure, shortened: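 The repair-mutant yeast strain was incubated with compounds, then growth was read and inhibition derived relative to vehicle.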

[2] = NCI Yeast Anticancer Drug Screen. Data for the wt1 strain (AID 149);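 further: 0% = growth of vehicle-treated wt1 cultures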; settings: S. cerevisiae wt1 strain (SPY 50644) growth inhibition, hits give high values
Procedure, shortened: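 Readout: yeast growth inhibition, normalised to vehicle controls, in the wt1 strain exposed to test compounds.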

[3] = NCI Yeast Anticancer Drug Screen. Data for the rad50EPP+ strain (AID 151);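 further: 0% = growth of vehicle-treated control cultures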; settings: S. cerevisiae rad50 mutant strain, hits give high values
Procedure, shortened: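 Vehicle-normalised growth inhibition; rad50EPP+ yeast strain, altered in DNA damage repair, compound-treated.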

[4] = NCI Yeast Anticancer Drug Screen. Data for the mgt1 strain (AID 153); settings: S. cerevisiae mgt1 mutant growth inhibition, hits give high values
Procedure, shortened: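 Vehicle-normalized growth inhibition is determined in mgt1 yeast, a strain selected for a defined alteration in DNA repair or cell cycle control.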

[5] = NCI Yeast Anticancer Drug Screen. Data for the rad50 strain (AID 155);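 further: 0% = growth of vehicle-only cultures of the same strain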; settings: S. cerevisiae rad50 strain growth inhibition, hits give high values
Procedure, shortened: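 Compounds were tested on a yeast strain with an engineered DNA damage repair alteration; the reported value is growth inhibition normalised to vehicle treatment.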

[6] = NCI Yeast Anticancer Drug Screen. Data for the mec2-1 strain (AID 157); settings: S. cerevisiae mec2-1 strain, hits give high values
Procedure, shortened: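 Mutant yeast (mec2-1) grown with compound; growth inhibition relative to vehicle control reported.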

[7] = NCI Yeast Anticancer Drug Screen. Data for the rad14 strain (AID 159);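 further: 0% = growth of vehicle-treated control cultures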; settings: S. cerevisiae rad14 strain growth inhibition, hits give high values
Procedure, shortened: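 Compound-treated yeast with a defined DNA-repair lesion; growth inhibition normalised to vehicle-treated cultures.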

[8] = NCI Yeast Anticancer Drug Screen. Data for the sgs1 mgt1 strain (AID 161);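 further: 0% = growth of cultures given vehicle only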; settings: S. cerevisiae sgs1 mgt1 strain, hits give high values
Procedure, shortened: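 Compounds are added to genetically altered yeast, and growth is compared with cultures given vehicle alone to give percent inhibition.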

[9] = NCI Yeast Anticancer Drug Screen. Data for the CLN2oe strain (AID 163);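 further: 0% = growth of vehicle-only control cultures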; settings: S. cerevisiae CLN2oe strain, hits give high values
Procedure, shortened: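 Compounds are applied to yeast harbouring a defined cell-cycle control change; reduced growth compared with vehicle-treated controls gives the value.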

[10] = NCI Yeast Anticancer Drug Screen. Data for the cln2 rad14 strain (AID 165);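 further: 0% = growth equal to vehicle treated cultures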; settings: S. cerevisiae cln2 rad14 strain, hits give high values
Procedure, shortened: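 Readout is yeast growth inhibition versus vehicle-treated controls, using a strain with cln2 and rad14 alterations exposed to compound.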

[11] = NCI Yeast Anticancer Drug Screen. Data for the bub3 strain (AID 167); settings: S. cerevisiae bub3 mutant strain, hits give high values
Procedure, shortened: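 Growth of a checkpoint-deficient yeast mutant is measured after compound exposure. Values represent inhibition relative to vehicle.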

[12] = NCI Yeast Anticancer Drug Screen. Data for the wt2 strain (AID 169);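 further: 0% = growth of vehicle-treated yeast cultures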; settings: S. cerevisiae wt2 strain growth inhibition, hits give high values
Procedure, shortened: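 Against vehicle-treated controls, the growth of yeast exposed to each compound was compared, and the inhibition was recorded.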

[13] = NCI Yeast Anticancer Drug Screen. Data for the mlh1 strain (AID 171);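 further: 0% = growth of vehicle-treated control cultures of the same strain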; settings: S. cerevisiae mlh1 strain growth inhibition, hits give high values
Procedure, shortened: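 Measured: yeast growth. Reference: vehicle-treated controls. Organism: strain with a defined alteration affecting DNA damage repair or cell cycle control, treated with compound.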

[14] = NCI Yeast Anticancer Drug Screen. Data for the sgs1 strain (AID 173);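 further: 0% = growth of vehicle-only control cultures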; settings: S. cerevisiae sgs1 mutant, hits give high values
Procedure, shortened: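 Each compound was added to cultures of the altered yeast strain. Growth was recorded, and inhibition was derived by comparison with vehicle controls.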

[15] = NCI Yeast Anticancer Drug Screen. Data for the mlh1 rad18 strain (AID 175); settings: S. cerevisiae mlh1 rad18 strain growth inhibition, hits give high values
Procedure, shortened: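 Genetically defined yeast (DNA repair-deficient) exposed to compounds; growth inhibition determined relative to vehicle.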

[16] = NCI Yeast Anticancer Drug Screen. Data for the rad18 strain (AID 177); settings: S. cerevisiae rad18 mutant growth inhibition, hits give high values
Procedure, shortened: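 Vehicle-treated cultures served as the baseline for scoring compound-induced growth inhibition in DNA-repair-mutant yeast.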

[17] = at 5.0 µM (retest, dose inferred, filed as 0.5)
[18] = at 50.0 µM (retest, dose inferred, filed as 5.0)

Measured: growth inhibition

Nc1cccc(-c2cc[cH-]c2)c1.[Fe+2].c1cc[cH-]c1
inactive: [1]; at 1.2 µM -2% | [1]; at 3.7 µM 6% | [1]; at 11.0 µM 15% | [1]; at 33.0 µM 39% | [2]; at 1.2 µM -1% | [2]; at 3.7 µM -3% | [2]; at 11.0 µM -3% | [2]; at 33.0 µM 2% | [2]; at 100.0 µM 50% | [3]; at 1.2 µM -1% | [3]; at 3.7 µM 9% | [3]; at 11.0 µM 21% | [3]; at 33.0 µM 20% | [4]; at 1.2 µM -4% | [4]; at 3.7 µM -3% | [4]; at 11.0 µM -2% | [4]; at 33.0 µM 4% | [5]; at 1.2 µM -3% | [5]; at 3.7 µM 3% | [5]; [17] -14% | [5]; at 11.0 µM 16% | [5]; at 33.0 µM 35% | [5]; [18] 15% | [5]; at 50.0 µM 35.5% | [6]; at 1.2 µM -2% | [6]; at 3.7 µM -3% | [6]; [17] -18% | [6]; at 11.0 µM -3% | [6]; at 33.0 µM 3% | [6]; [18] -10% | [6]; at 50.0 µM 38.5% | [7]; at 1.2 µM 0% | [7]; at 3.7 µM 6% | [7]; at 11.0 µM 14% | [7]; at 33.0 µM 25% | [8]; [17] -9% | [8]; [18] 7% | [8]; at 50.0 µM 31.4% | [9]; at 1.2 µM -11% | [9]; at 3.7 µM -5% | [9]; at 11.0 µM -6% | [9]; at 33.0 µM -1% | [9]; at 100.0 µM 64% | [10]; [17] -8% | [10]; [18] 9% | [10]; at 50.0 µM 17.6% | [11]; at 1.2 µM 6% | [11]; at 3.7 µM 6% | [11]; [17] 5% | [11]; at 11.0 µM 7% | [11]; at 33.0 µM 27% | [11]; [18] 68% | [11]; at 50.0 µM 58.2% | [12]; at 1.2 µM 6% | [12]; at 3.7 µM 4% | [12]; at 11.0 µM 9% | [12]; at 33.0 µM 3% | [13]; at 1.2 µM -3% | [13]; at 3.7 µM 2% | [13]; at 11.0 µM 8% | [13]; at 33.0 µM 23% | [14]; at 1.2 µM -10% | [14]; at 3.7 µM -30% | [14]; at 11.0 µM 11% | [14]; at 33.0 µM 54% | [15]; [17] -21% | [15]; [18] 39% | [15]; at 50.0 µM 55.5% | [16]; at 1.2 µM -4% | [16]; at 3.7 µM 7% | [16]; at 11.0 µM 26% | [16]; at 33.0 µM 50%
active: [1]; at 100.0 µM 95% | [3]; at 100.0 µM 76% | [4]; at 100.0 µM 93% | [5]; at 100.0 µM 96% | [6]; at 100.0 µM 79% | [7]; at 100.0 µM 96% | [11]; at 100.0 µM 86% | [12]; at 100.0 µM 95% | [13]; at 100.0 µM 96% | [14]; at 100.0 µM 99% | [16]; at 100.0 µM 97%

CN(N=O)C(=O)Nc1ccc(C(=O)O)cc1
inactive: [1]; at 1.2 µM 1% | [1]; at 3.7 µM 3% | [1]; at 11.0 µM 8% | [1]; at 33.0 µM 29% | [1]; at 100.0 µM 62% | [2]; at 1.2 µM -2% | [2]; at 3.7 µM -3% | [2]; at 11.0 µM -2% | [2]; at 33.0 µM -2% | [2]; at 100.0 µM 2% | [3]; at 1.2 µM -1% | [3]; at 3.7 µM 0% | [3]; at 11.0 µM 3% | [3]; at 33.0 µM 12% | [3]; at 100.0 µM 31% | [4]; at 1.2 µM 0% | [4]; at 3.7 µM 3% | [4]; at 11.0 µM 15% | [4]; at 33.0 µM 28% | [4]; at 100.0 µM 36% | [5]; at 1.2 µM 2% | [5]; at 3.7 µM 11% | [5]; [17] 12% | [5]; at 11.0 µM 19% | [5]; at 33.0 µM 44% | [5]; [18] 68% | [5]; at 50.0 µM 65.3% | [6]; at 1.2 µM -10% | [6]; at 3.7 µM 1% | [6]; [17] -8% | [6]; at 11.0 µM -6% | [6]; at 33.0 µM -7% | [6]; [18] 37% | [6]; at 50.0 µM 7.8% | [6]; at 100.0 µM 19% | [7]; at 1.2 µM -4% | [7]; at 3.7 µM 6% | [7]; at 11.0 µM -1% | [7]; at 33.0 µM 2% | [7]; at 100.0 µM 8% | [8]; [17] 43% | [8]; at 50.0 µM 62.6% | [9]; at 1.2 µM -4% | [9]; at 3.7 µM -3% | [9]; at 11.0 µM -6% | [9]; at 33.0 µM -9% | [9]; at 100.0 µM -1% | [10]; [17] -45% | [10]; [18] -4% | [10]; at 50.0 µM 2.05% | [11]; at 1.2 µM -14% | [11]; at 3.7 µM -8% | [11]; [17] -16% | [11]; at 11.0 µM -5% | [11]; at 33.0 µM -9% | [11]; [18] 6% | [11]; at 50.0 µM -14.2% | [11]; at 100.0 µM -8% | [12]; at 1.2 µM -3% | [12]; at 3.7 µM -2% | [12]; at 11.0 µM -1% | [12]; at 33.0 µM 0% | [12]; at 100.0 µM 6% | [13]; at 1.2 µM -6% | [13]; at 3.7 µM 1% | [13]; at 11.0 µM -1% | [13]; at 33.0 µM -21% | [13]; at 100.0 µM -12% | [14]; at 1.2 µM 2% | [14]; at 3.7 µM 8% | [14]; at 11.0 µM 20% | [14]; at 33.0 µM 35% | [14]; at 100.0 µM 55% | [15]; [17] 16% | [15]; [18] 51% | [15]; at 50.0 µM 32.9% | [16]; at 1.2 µM 18% | [16]; at 3.7 µM 47%
active: [5]; at 100.0 µM 77% | [8]; [18] 80% | [16]; at 11.0 µM 81% | [16]; at 33.0 µM 90% | [16]; at 100.0 µM 93%

COC(=N)c1ccc(O)c(C)c1
inactive: [1]; at 1.2 µM -3% | [1]; at 3.7 µM -6% | [1]; at 11.0 µM -11% | [1]; at 33.0 µM -16% | [1]; at 100.0 µM -5% | [2]; at 1.2 µM -6% | [2]; at 3.7 µM -5% | [2]; at 11.0 µM -6% | [2]; at 33.0 µM -5% | [2]; at 100.0 µM -3% | [3]; at 1.2 µM -1% | [3]; at 3.7 µM 1% | [3]; at 11.0 µM 5% | [3]; at 33.0 µM 11% | [3]; at 100.0 µM 9% | [4]; at 1.2 µM -4% | [4]; at 3.7 µM -3% | [4]; at 11.0 µM -2% | [4]; at 33.0 µM -3% | [4]; at 100.0 µM -3% | [5]; at 1.2 µM -7% | [5]; at 3.7 µM -19% | [5]; [17] -138% | [5]; at 11.0 µM -6% | [5]; at 33.0 µM 7% | [5]; [18] 10% | [5]; at 50.0 µM 50.4% | [5]; at 100.0 µM 3% | [6]; at 1.2 µM 0% | [6]; at 3.7 µM 0%
